{
  "source": "paper PMC4336329",
  "about": "(PLoS ONE, 2015)",
  "note": "In all, about 310,000 compounds went through this assay and about 14,000 (4.5%) showed an effect of 50% or more. The effect is printed as a negative number. The full list was thinned out, with strong results kept by preference.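 Note: peak tail current of the secondary pulse compared with the same well before compound.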",
  "data": [
    {"target": "human ether-à-go-go-related gene (hERG) potassium channel (human, UniProt Q12809)", "sequence (Q12809 whole entry, looked up)": "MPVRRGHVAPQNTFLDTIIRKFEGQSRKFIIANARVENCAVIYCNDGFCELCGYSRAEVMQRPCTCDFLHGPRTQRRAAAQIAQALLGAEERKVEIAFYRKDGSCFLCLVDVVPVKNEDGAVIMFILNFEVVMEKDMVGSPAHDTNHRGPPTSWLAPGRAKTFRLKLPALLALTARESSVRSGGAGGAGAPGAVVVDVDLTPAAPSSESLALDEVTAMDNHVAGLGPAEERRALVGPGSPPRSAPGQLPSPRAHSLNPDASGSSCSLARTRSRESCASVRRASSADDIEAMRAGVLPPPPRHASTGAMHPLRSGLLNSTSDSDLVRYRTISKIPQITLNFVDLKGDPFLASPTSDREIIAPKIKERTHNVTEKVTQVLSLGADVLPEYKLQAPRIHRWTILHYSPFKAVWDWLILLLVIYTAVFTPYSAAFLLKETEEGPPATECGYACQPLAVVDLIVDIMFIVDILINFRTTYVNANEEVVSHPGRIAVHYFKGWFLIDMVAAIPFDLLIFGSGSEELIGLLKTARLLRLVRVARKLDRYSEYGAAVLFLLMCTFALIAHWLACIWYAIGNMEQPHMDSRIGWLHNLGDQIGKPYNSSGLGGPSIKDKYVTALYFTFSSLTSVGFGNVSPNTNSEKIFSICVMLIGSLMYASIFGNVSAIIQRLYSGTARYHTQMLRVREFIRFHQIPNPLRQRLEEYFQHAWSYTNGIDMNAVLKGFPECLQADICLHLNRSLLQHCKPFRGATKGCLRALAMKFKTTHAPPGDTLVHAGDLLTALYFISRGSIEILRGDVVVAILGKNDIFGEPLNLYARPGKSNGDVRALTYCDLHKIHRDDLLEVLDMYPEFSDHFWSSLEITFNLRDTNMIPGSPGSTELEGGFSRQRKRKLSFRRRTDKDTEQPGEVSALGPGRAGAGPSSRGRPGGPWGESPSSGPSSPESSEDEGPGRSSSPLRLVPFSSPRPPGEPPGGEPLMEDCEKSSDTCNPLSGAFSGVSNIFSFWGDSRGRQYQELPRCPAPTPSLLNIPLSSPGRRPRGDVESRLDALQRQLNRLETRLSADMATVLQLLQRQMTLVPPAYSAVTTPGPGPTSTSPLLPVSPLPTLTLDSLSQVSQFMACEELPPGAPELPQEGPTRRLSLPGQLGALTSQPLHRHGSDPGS", "assay": "primary screen, population patch clamp on CHO cells stably expressing hERG; higher = less effect of the substance", "units": {"hERG current change (%, negative = inhibition) at 10uM": "%"}, "values": [
      {"smiles": "COCCCn1c(C(=O)N2CCOCC2)cc2c(=O)n3ccccc3nc21", "hERG current change (%, negative = inhibition) at 10uM": 2.75},
      {"smiles": "CCO[C@@H]1OC(C(=O)NCc2ccccc2)=C[C@H](c2cn(C(C)=O)c3ccccc23)[C@H]1CCCO", "hERG current change (%, negative = inhibition) at 10uM": -82.9},
      {"smiles": "Cc1cc(C)c(C)c(S(=O)(=O)NCc2ccc(C(=O)N3CCOCC3)cc2)c1C", "hERG current change (%, negative = inhibition) at 10uM": -4.97},
      {"smiles": "COCCNC(=O)Cn1cc(C(=S)N2CCCCC2)c2ccccc21", "hERG current change (%, negative = inhibition) at 10uM": 18.7},
      {"smiles": "Cc1ccccc1NC(=O)NCCCN1CCN(C2CCCCC2)CC1", "hERG current change (%, negative = inhibition) at 10uM": -9.26},
      {"smiles": "COc1ccc(C)cc1NC(=O)CN1CCN(S(=O)(=O)c2ccc(F)cc2)CC1", "hERG current change (%, negative = inhibition) at 10uM": 7.19},
      {"smiles": "COc1ccc(/C=C/C(=O)NCCCc2ccccc2)cc1", "hERG current change (%, negative = inhibition) at 10uM": -46.8},
      {"smiles": "Cc1ccsc1CN(C)C(=O)CN1C(=O)NC(c2ccccc2)(c2ccccc2)C1=O", "hERG current change (%, negative = inhibition) at 10uM": -21.5},
      {"smiles": "N#Cc1ccc(OCC(=O)Nc2cc(S(=O)(=O)N3CCCCC3)ccc2N2CCCCC2)cc1", "hERG current change (%, negative = inhibition) at 10uM": -13.3},
      {"smiles": "COc1ccc(NC(=S)Nc2cccnc2)c(OC)c1", "hERG current change (%, negative = inhibition) at 10uM": 8.2},
      {"smiles": "CCOC(=O)N1CCC(N2Cc3cccc(C(=O)NCc4ccc(OC)cc4)c3C2=O)CC1", "hERG current change (%, negative = inhibition) at 10uM": -40},
      {"smiles": "O=[N+]([O-])c1ccc(N2CCN(Cc3ccc4c(c3)OCO4)CC2)nc1", "hERG current change (%, negative = inhibition) at 10uM": -54.4},
      {"smiles": "CCC(C)NCCOCCOc1ccc(Cl)c(C)c1C.O=C(O)C(=O)O", "note": "(stereo not shown)", "hERG current change (%, negative = inhibition) at 10uM": -31.7},
      {"smiles": "Cn1c(-c2ccccc2)cnc1NCc1cc(Cl)ccc1O", "hERG current change (%, negative = inhibition) at 10uM": 19.9},
      {"smiles": "CCOc1ccc(-c2cc(CCCC(=O)NCc3cccnc3)no2)cc1", "hERG current change (%, negative = inhibition) at 10uM": -35},
      {"smiles": "CCN(CC)S(=O)(=O)c1ccc(N2CCCC2)c(NC(=O)Cc2cc(OC)c(OC)c(OC)c2)c1", "hERG current change (%, negative = inhibition) at 10uM": -8.43},
      {"smiles": "O=C(CN1CCN(C(=O)C2CCC2)CC1)Nc1ccc(F)cc1", "hERG current change (%, negative = inhibition) at 10uM": -69.9},
      {"smiles": "CCn1c(COc2ccc(=O)n(-c3ccccc3)n2)n[nH]c1=S", "hERG current change (%, negative = inhibition) at 10uM": 23.3},
      {"smiles": "COc1ccccc1N1CCN(C2CCCN(Cc3cccc(O)c3)C2)CC1", "note": "(stereo not shown)", "hERG current change (%, negative = inhibition) at 10uM": -9.65},
      {"smiles": "CC(C)C[NH+]=c1cc(-c2ccccc2)oc2ccc(Cl)cc12.F[B-](F)(F)F", "hERG current change (%, negative = inhibition) at 10uM": -87.4},
      {"smiles": "Cc1cc2c(cc1S(=O)(=O)Nc1ccc(OC(F)(F)F)cc1)OCC(=O)N2", "hERG current change (%, negative = inhibition) at 10uM": -42.5},
      {"smiles": "CN(CC(=O)Nc1ccccc1Cl)C(=O)C1CCN(C(=O)c2ccc(F)cc2)CC1", "hERG current change (%, negative = inhibition) at 10uM": -20.9},
      {"smiles": "Cc1ccc(-c2noc(C3CCCN(C(=O)c4ccccc4Br)C3)n2)o1", "note": "(stereo not shown)", "hERG current change (%, negative = inhibition) at 10uM": -42.6},
      {"smiles": "Cc1c(/C=N/NC(=O)c2cc(Br)ccc2O)c(=O)n(C)c(=O)n1C", "hERG current change (%, negative = inhibition) at 10uM": 3.23},
      {"smiles": "Cc1nc(NCc2cccnc2)c2c3c(sc2n1)CCCC3", "hERG current change (%, negative = inhibition) at 10uM": -70.2},
      {"smiles": "O=C(Cn1nnc(N2CCCC2)n1)N/N=C/c1ccc(Cl)cc1", "hERG current change (%, negative = inhibition) at 10uM": 13.1},
      {"smiles": "Cc1ccc(C)c(NS(=O)(=O)c2cc(C(=O)Nc3ccccc3-c3ccccc3)ccc2C)c1", "hERG current change (%, negative = inhibition) at 10uM": 18.2},
      {"smiles": "O=C(CSc1nnc(-c2ccco2)n1CC1CCCO1)NC1CCCC1", "note": "(stereo not shown)", "hERG current change (%, negative = inhibition) at 10uM": -4.75},
      {"smiles": "CC(C)n1c(SCC(=O)N2CCN(C(=O)c3ccco3)CC2)nc2c1c(=O)n(C)c(=O)n2C", "hERG current change (%, negative = inhibition) at 10uM": -50.9},
      {"smiles": "O=C(C1=C[C@H](C2CC2)C[C@H](OCCCCO)O1)N1CCN(Cc2ccc3c(c2)OCO3)CC1", "hERG current change (%, negative = inhibition) at 10uM": -26.3},
      {"smiles": "CCCC1=C(C(=O)OCC)C(c2ccc(F)cc2)n2ncnc2N1", "note": "(stereo not shown)", "hERG current change (%, negative = inhibition) at 10uM": -21.3},
      {"smiles": "O=C(Nc1ccc(Cl)c(S(=O)(=O)N2CCOCC2)c1)[C@@H]1CCCN1C(=O)c1cccs1", "hERG current change (%, negative = inhibition) at 10uM": -57.6},
      {"smiles": "COc1ccccc1N1CCN(CC(O)c2ccc3cc[nH]c3c2)CC1", "note": "(stereo not shown)", "hERG current change (%, negative = inhibition) at 10uM": -69.3},
      {"smiles": "CCN(CC)S(=O)(=O)c1ccc(O)c(NC(=O)c2cc(-c3cc(OC)c(OC)c(OC)c3)nc3ccccc23)c1", "hERG current change (%, negative = inhibition) at 10uM": -59.2},
      {"smiles": "CCOC(=O)/C(C)=N/NC(=O)c1cccc([N+](=O)[O-])c1", "hERG current change (%, negative = inhibition) at 10uM": 7.04},
      {"smiles": "CCCCC1C2=C(CC(C)(C)CC2=O)OC2=C1C(=O)CC(C)(C)C2", "hERG current change (%, negative = inhibition) at 10uM": -9.48},
      {"smiles": "Brc1ccc(-c2nnc3c4ccccc4nc(N4CCOCC4)n23)cc1", "hERG current change (%, negative = inhibition) at 10uM": -8.42},
      {"smiles": "CCn1ncc(Br)c1C(=O)NC(C)c1ccccc1", "note": "(stereo not shown)", "hERG current change (%, negative = inhibition) at 10uM": 3.91},
      {"smiles": "O=C(CN(Cc1ccc(Cl)cc1)C(=O)c1csnn1)NCc1ccc(F)cc1", "hERG current change (%, negative = inhibition) at 10uM": -66.6},
      {"smiles": "CCCNC(=O)c1nc2ncc(Br)cn2n1", "hERG current change (%, negative = inhibition) at 10uM": -31.1},
      {"smiles": "CCCCCOC(=O)C1[C@H]2C(=O)N(Cc3cccs3)C[C@]23C=C[C@H]1O3", "note": "(stereo partly shown)", "hERG current change (%, negative = inhibition) at 10uM": 1.95},
      {"smiles": "O=C(Nc1ccc(N2CCCCCC2)cc1)c1ccc[nH]1", "hERG current change (%, negative = inhibition) at 10uM": -15.6},
      {"smiles": "O=C(c1ccc(F)cc1)C1CCN(C(=O)NCc2ccccc2)CC1", "hERG current change (%, negative = inhibition) at 10uM": -6.67},
      {"smiles": "CCOC(=O)C1CCN(CC(O)COCc2ccc(Cl)cc2)CC1.Cl", "note": "(stereo not shown)", "hERG current change (%, negative = inhibition) at 10uM": -79.2},
      {"smiles": "CCN(CC)CCNC(=O)C(C)c1nn(CC)c(=O)c2ccccc12.Cl", "note": "(stereo not shown)", "hERG current change (%, negative = inhibition) at 10uM": 7.49},
      {"smiles": "O=C(Nc1ccccc1)C1CCN(C(=O)c2ccccc2)CC1", "hERG current change (%, negative = inhibition) at 10uM": 4.62}
    ]}
  ]
}
